Test results: PMC7819943, “Rice protein-binding microarrays: a tool to detect cis-acting elements near promoter regions in rice”
In all, about 35,000 sequences were measured (“fluorescence intensity (a.u.)”: median about 10,000, highest 2% from about 52,000 on). Only a selection was taken, and the highest values are over-represented in it overall.

The sequences below were run against T1, OsWOX13 (Oryza sativa, UniProt Q5QMM3 1-267) (assay: protein-binding microarray (RPBM); PBS, 2% BSA, 51.3 ng/ul salmon testes DNA, 50 uM zinc acetate, 200 nM TF, 25 C, 1 h; high values mean tight binding). Details: protein: recombinant; tags: N-terminal polyhistidine and DsRed monomer fusion (pET32a); label: CyDye5-dUTP incorporated in the synthesized complementary strand; 3' TTTTT single-stranded linker to array surface; dsDNA, one strand shown.
T1 sequence: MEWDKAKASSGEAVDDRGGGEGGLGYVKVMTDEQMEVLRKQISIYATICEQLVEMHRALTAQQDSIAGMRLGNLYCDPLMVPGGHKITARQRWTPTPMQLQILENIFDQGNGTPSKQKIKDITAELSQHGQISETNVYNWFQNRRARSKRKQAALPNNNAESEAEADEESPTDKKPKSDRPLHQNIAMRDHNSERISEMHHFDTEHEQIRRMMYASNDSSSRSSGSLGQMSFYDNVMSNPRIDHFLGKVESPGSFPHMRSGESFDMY
How it was run: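 Binding signal here means per-feature fluorescence intensity in arbitrary units. The values were read on an Axon 4000B scanner after a custom Agilent array, double-stranded by primer extension with Cy5-dUTP, was incubated with 200 nM protein at 25 °C for 1 h in PBS with 2% BSA, salmon testes DNA and 50 µM zinc acetate, then washed. The proteins were transcription factors with an N-terminal polyhistidine tag and DsRed, expressed in E. coli BL21-CodonPlus and purified on Ni–NTA.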

| Sequence | binding signal |
| --- | --- |
| CCATGATGATGAGTCATTTTAACAGTCTGCAAGTACTAAACGGAGTCACCTAGTGCAG | 8500 fluorescence intensity (a.u.) |
| GTTAACTAATTAGGGCGTATGAACAAGTCATCGTGGCAGTCGGAGTCACCTAGTGCAG | 23000 fluorescence intensity (a.u.) |
| CTATTGATTATGATAATTTGAAGTTATATAGCTTGATTTGCGGAGTCACCTAGTGCAG | 57700 fluorescence intensity (a.u.) |
| ACTATCGTAGGTAGCCAATCAATTTAACATTTCACTCAAGCGGAGTCACCTAGTGCAG | 3630 fluorescence intensity (a.u.) |
| AATAAATTGTATTAATAACAAATTAGTCTATTCTATTAAACGGAGTCACCTAGTGCAG | 24100 fluorescence intensity (a.u.) |
| TTTGGATTGGCCAGAACAAGATATACTTTCGAATCTTTTGCGGAGTCACCTAGTGCAG | 11300 fluorescence intensity (a.u.) |
| GTTTCGTCTCGTAATTTACACGCAATCTGTGTAATTAGTTCGGAGTCACCTAGTGCAG | 7230 fluorescence intensity (a.u.) |
| AGCTAAATCTGTGATTGCCGTTGCATCTAGCCACGTCGTCCGGAGTCACCTAGTGCAG | 14600 fluorescence intensity (a.u.) |
| AATCAACTAACTAATCATGGGATTAACCAAAACTAATTCTCGGAGTCACCTAGTGCAG | 3800 fluorescence intensity (a.u.) |
| CAGATGATTAGTAATGTTAATTATGAATAAACTTGCACGCCGGAGTCACCTAGTGCAG | 51800 fluorescence intensity (a.u.) |
| GGCGTATTTCCCAATCATTGTGCGGTCCAAAACCATCGCCCGGAGTCACCTAGTGCAG | 10000 fluorescence intensity (a.u.) |
| CATATTAATTGTTAAAGTTGTCATCATCCAAATTGTTATACGGAGTCACCTAGTGCAG | 11100 fluorescence intensity (a.u.) |
| CCGCTGTAGCTGATTGCCAGTGTCAGATCAAGCTGTGAATCGGAGTCACCTAGTGCAG | 9800 fluorescence intensity (a.u.) |
| TCTGGTCGTAAATTGACAACCAACCTTAAGAAAATCCAGGCGGAGTCACCTAGTGCAG | 21300 fluorescence intensity (a.u.) |
| ATTATTGAACGAATGATTATCGTAGATTATACATCTAGCCCGGAGTCACCTAGTGCAG | 28400 fluorescence intensity (a.u.) |
| CGAATCTAAACAATCAATATTTAATTATACTTCCTCTAGACGGAGTCACCTAGTGCAG | 12600 fluorescence intensity (a.u.) |
| CCGACCCGTTGGATTGATAAAACCAACTGCTTCCCGCTCCCGGAGTCACCTAGTGCAG | 6190 fluorescence intensity (a.u.) |
| AAAATTAAATTGATGGTATTACTAGCATTAATTAGCCACTCGGAGTCACCTAGTGCAG | 62800 fluorescence intensity (a.u.) |
| TCAATTGATTATTACTGCCGCTTACTGTCTCCTCTACTGCCGGAGTCACCTAGTGCAG | 53300 fluorescence intensity (a.u.) |
| TCTCATTGACAAGCCAACAAACGCACAGTGTGACAAGCTCCGGAGTCACCTAGTGCAG | 3600 fluorescence intensity (a.u.) |
| GCTTTCAATAAAACTTCATTAATTGAGGCTAAAATGTTACCGGAGTCACCTAGTGCAG | 5100 fluorescence intensity (a.u.) |

| Sequence | binding signal |
| --- | --- |
| TAATCAATTAAGAAATTAATTAATCCTTTGCTCCCTGATTCGGAGTCACCTAGTGCAG | 54400 fluorescence intensity (a.u.) |
| CATTATAGATTAATACATTTTGGGATGGAGGGAGTACTCACGGAGTCACCTAGTGCAG | 3200 fluorescence intensity (a.u.) |
| GTAGAGTAATTAAGTATATCCTTTTGTTCTAGTACATCGGCGGAGTCACCTAGTGCAG | 4870 fluorescence intensity (a.u.) |
| CCTGATTCTGATTGGCGCCAACGTACGTACTGTACATGCGCGGAGTCACCTAGTGCAG | 56900 fluorescence intensity (a.u.) |
| GATATAATTGGTATTATTACTAGGTTGGTGTGATATCCTACGGAGTCACCTAGTGCAG | 27400 fluorescence intensity (a.u.) |
| CGGTCAAATTATCCAAATTAATTAAAGAGGGAACTCGGTCCGGAGTCACCTAGTGCAG | 35300 fluorescence intensity (a.u.) |
| TTGATTGATGGGAGTCTAACAAAGTGACAAAACTTAGCAACGGAGTCACCTAGTGCAG | 53900 fluorescence intensity (a.u.) |
| GGAGTGATTAAATTAGTTAATTAGTTAATAATCCCATTGACGGAGTCACCTAGTGCAG | 56800 fluorescence intensity (a.u.) |
| TCAATTAATTGATTTATAATGATTTGGTCTTATCAATCCCCGGAGTCACCTAGTGCAG | 53400 fluorescence intensity (a.u.) |
| CAATATTCTTTGACAGCTTCGATTGACATCTCACCTTATGCGGAGTCACCTAGTGCAG | 9220 fluorescence intensity (a.u.) |
| ATTAGTTGGATTGATTCAAACAAAGAGGTGATAATAATTGCGGAGTCACCTAGTGCAG | 11900 fluorescence intensity (a.u.) |
| TAAGTAATTATTTATTCTTTTCATATCATTTGATTCATTGCGGAGTCACCTAGTGCAG | 15400 fluorescence intensity (a.u.) |
| GATATGATGGGTACAAACTGTTATAAACTAACATGTCTATCGGAGTCACCTAGTGCAG | 5970 fluorescence intensity (a.u.) |
| CTCTAGTTGATGATGGAAATCATTGACAAGAACTATAGCACGGAGTCACCTAGTGCAG | 22100 fluorescence intensity (a.u.) |
| ATATAAATCAAATTTACAACTTTGCTGTAGCTATAATTTGCGGAGTCACCTAGTGCAG | 7160 fluorescence intensity (a.u.) |
| CCTGTTGATTGGTTAGCCCAGCCCATGATGTAGCCCATGACGGAGTCACCTAGTGCAG | 38200 fluorescence intensity (a.u.) |
| CTTGATTAATCCGTACGTCTATCAACTCAGCCCGAAACGCCGGAGTCACCTAGTGCAG | 46200 fluorescence intensity (a.u.) |
| CCGTGCTCAACTACCCAATCACTCCAAATTAAGCTCGCATCGGAGTCACCTAGTGCAG | 3750 fluorescence intensity (a.u.) |
| AAAATTGACTATAAATGATTTGGAGCCGGTAGTTGGCTATCGGAGTCACCTAGTGCAG | 51700 fluorescence intensity (a.u.) |
| TGACCTAATTAATTATTTAACTAATAATAATTAGTGATTACGGAGTCACCTAGTGCAG | 44500 fluorescence intensity (a.u.) |
| TACCCATCACCAAAATTACCATAAACACAACATACTTAGGCGGAGTCACCTAGTGCAG | 4380 fluorescence intensity (a.u.) |
